Assay outcomes as filed in PubChem BioAssay.
The list is not random: actives were taken first. Their share in the collection is about 7.4%.
Rab9 promoter act: qHTS Assay for Rab9 Promoter Activators; Huh7 Rab9 promoter-luciferase reporter, luminescence, 24 h; Potency, µM (highest dose often 9.22 µM), for the others: top-dose activation, negative = inhibition, usual class: activators; 320,000 tested, 2.8% active; also: % of control where 0% means no effect; nearly all actives have a fitted effect of over 60% in size
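Huh7 cells stably carrying Rab9 promoter–luciferase reporter, plated 1500 cells/well, compound added after 2 h and incubated 24 h at 37 °C; luciferase luminescence then read after 10 min with detection reagent.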
FLuc counter: qHTS profiling assay for firefly luciferase inhibitor/activator using purifed enzyme and Km concentrations of substrates (counterscreen for miR-21 project); Luciferin 4-monooxygenase (Photinus pyralis), P08659; purified FLuc, Km substrates, luminescence inhibition; Potency, µM (doses to about 57.5 µM), without a hit: at the highest dose activity change, negative = inhibition, most hits filed as inhibitors; 360,000 tested, 6.9% active;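 also: plate controls were vehicle for no effect and reference inhibitor for full effect; nearly all actives have a fitted effect of over 55% in size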
Target sequence (P08659 whole entry, looked up): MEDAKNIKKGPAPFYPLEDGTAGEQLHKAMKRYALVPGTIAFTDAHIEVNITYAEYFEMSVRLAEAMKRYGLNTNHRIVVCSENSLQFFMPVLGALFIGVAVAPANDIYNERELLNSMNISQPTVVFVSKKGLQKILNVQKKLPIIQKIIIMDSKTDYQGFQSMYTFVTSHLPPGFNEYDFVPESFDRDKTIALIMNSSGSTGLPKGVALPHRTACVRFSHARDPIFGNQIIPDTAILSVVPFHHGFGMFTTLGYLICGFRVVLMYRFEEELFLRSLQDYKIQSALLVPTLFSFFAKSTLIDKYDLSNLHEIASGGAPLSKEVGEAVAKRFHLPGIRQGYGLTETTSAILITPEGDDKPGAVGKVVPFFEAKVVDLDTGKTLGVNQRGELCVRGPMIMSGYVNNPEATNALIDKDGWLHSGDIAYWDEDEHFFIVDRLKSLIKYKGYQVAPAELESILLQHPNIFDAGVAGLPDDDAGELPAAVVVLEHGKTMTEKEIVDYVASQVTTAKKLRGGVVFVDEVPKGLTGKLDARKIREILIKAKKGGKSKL
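Purified P. pyralis luciferase, 10 nM final, with Km-level 10 uM D-luciferin and 10 uM ATP in 50 mM Tris acetate pH 7.5, 10 mM Mg acetate, 0.01% Tween-20, 0.05% BSA; 6-point qHTS titration about 60 µM downward; luminescence read.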
ELG1 genotox: qHTS screen for small molecules that induce genotoxicity in human embryonic kidney (HEK293T) cells expressing luciferase-tagged ELG1; 330,000 tested, 1.3% active; Potency, µM (highest dose often 46 µM), without a hit: at the top dose activity change, positive = activation, actives largely listed as activators; HEK293T ELG1-luciferase reporter, luminescence, 16 h; also: % of control where 0% means no effect; nearly all actives have a fitted effect of over 60% in size
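Luminescence read-out: rising ELG1-luciferase signal, reflecting elevated ELG1 protein under genetic stress, flags genotoxic compounds. Cells were treated for 16 hr at 37 °C before ONE-Glo detection.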
SMN2 splice enh: qHTS Assay for Enhancers of SMN2 Splice Variant Expression; Potency, µM (doses to about 46.1 µM), for inactives: at the highest dose activity change, positive = activation, actives largely listed as activators; HEK293 SMN2-luciferase splicing reporter, luminescence, 30-36 h; AID 1458, 2008; 210,000 tested, 2.8% active; also: % of control where 0% means no effect; nearly all actives have a fitted effect of over 55% in size
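HEK293 cells carry an SMN2 minigene-luciferase reporter in which exon 7 inclusion puts luciferase in frame. Cells were seeded at 2000 cells/well, attached for 10-12 hours, then exposed to compounds for 30-36 hours at 37C before ONE-Glo luminescence.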
NPC1 prom act: qHTS Assay for NPC1 Promoter Activators; Potency, µM (highest dose often 9.22 µM), without a hit: at the top dose activation, hits mostly activators; Huh7 NPC1 promoter luciferase reporter, 24 h; AID 485313, 2010; 320,000 tested, 2.4% active; also: % of control where 0% means no effect; nearly all actives have a fitted effect of over 60% in size
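NPC1 promoter–luciferase Huh7 cells; 24 h compound; luminescence.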
Numbers without * were called inactive; u = inconclusive; x = no result shown; [ ] = another dose, or the depositor's remark. Calls follow the shape of the dose curve; as a rule, active = well fitted curve in the direction sought with a large enough effect; inconclusive = small, poorly fitted or top-dose-only effect, or another doubt; inactive = no such curve, though single readings can be large; an effect the other way counts as inactive or inconclusive. Potency is read from the fitted curve at half-maximal effect.

SMILES	Rab9 promoter act	FLuc counter	ELG1 genotox	SMN2 splice enh	NPC1 prom act
CCC(Sc1nc(-c2ccccc2F)nc2c1Cc1c(CO)cnc(C)c1O2)C(=O)Nc1cc(C)ccc1C (centres undefined)	x	0%	x	x	x
CN(C)S(=O)(=O)c1ccc(C(=O)OCCc2ccccc2)cc1	0%	15µM*	14%	x	1%
CN(C)c1ccc(C(=O)N/N=C/c2ccccn2)cc1	2.5µM*	13µM*	u	x	2.8µM*
COc1cc(/C=C(\C#N)c2ccccn2)ccc1OCc1ccccc1Cl	2%	-16%	-2%	x	-1%
CCOc1ccc2oc(C(=O)NCC3CCCO3)c(C)c2c1 (centres undefined)	2.8µM*	15µM*	u	x	u
CCC(CC)C(=O)N1CC(=O)Nc2ccc(F)cc2C1c1ccccc1 (centres undefined)	4%	2%	-1%	x	-6%
COc1cccc(CNC(=O)CN2C(=O)CCn3nc(-c4cn(C)c5ccccc45)cc32)c1OC	x	2%	x	x	x
O=C(Nc1ccc(Cl)cc1)N1CCC(CO)(Cc2ccccc2)CC1	-9%	-18%	-7%	x	-2%
COc1ccc(/C=N/NC(=O)c2ccc3nc[nH]c3c2)cc1	4%	21µM*	5%	x	-3%
O=C(O)c1cccc(NC(=S)N/N=C/c2cccc(O)c2)c1	18%	2.1µM*	-1%	5%	14%
O=C(Nc1cccc([N+](=O)[O-])c1)c1ccc2c(c1)C(=O)N(c1ccccn1)C2=O	3%	-16%	10%	x	2%
Cc1ccc(CNC(=O)CSc2ccc(-c3cccs3)nn2)cc1	-2%	-1%	-3%	3%	-6%
CCOc1cc(/C=N/NC(=O)c2nn(C)cc2Br)ccc1OCc1ccccc1Cl	-1%	u	-14%	-16%	-1%
O=[N+]([O-])c1cccc(N(CC2CO2)S(=O)(=O)c2ccccc2)c1 (centres undefined)	-5%	2%	13%	x	0%
Cc1ccc(-c2nc(-c3cc4cccc(OCc5cccc(F)c5)c4oc3=O)no2)cc1	x	-7%	x	-10%	x
O=C(N/N=C/c1ccoc1)c1ccc([N+](=O)[O-])cc1	1%	21µM*	7%	x	4%
Cc1cs/c(=N/C(=S)Nc2ccccc2)n1C	1.6µM*	4.8µM*	2.9µM*	1.3µM*	1.1µM*
N#C/C(=C\c1ccc(Cl)c([N+](=O)[O-])c1)c1ccccn1	-3%	-14%	u	-4%	0%
Cc1ccc2[nH]c(=O)c(CN(Cc3ccco3)S(=O)(=O)c3c(C)ccc4nsnc34)cc2c1	-17%	3%[2.3 µM]	-14%	7.9µM*	-5%
Cc1ccc(/C=N/NC(=S)N2CCOCC2)cc1	5%	15µM*	u	34%	12%
O=C(Cn1nnc(-c2ccccc2)n1)N1CCCCC1	u	0%	u	x	27%
COc1ccc([N+](=O)[O-])cc1NC(=S)NC(NC(=O)C(c1ccccc1)c1ccccc1)C(Cl)(Cl)Cl (centres undefined)	3%	6%	-8%	-32%	-5%
CCn1cc(-c2nnnn2-c2ccc(Cl)cc2)c(=O)c2ccccc21	-1%	1%	-3%	-3%	-1%
CCC(=O)c1ccc2ncccc2c1	2%	u	7%	24%	-3%
O=C(Nc1nc2c(s1)CCCC2)C1COc2ccccc2O1 (centres undefined)	0.32µM*	0.76µM*	0.58µM*	0.5µM*	0.56µM*
SMILES	Rab9 promoter act	FLuc counter	ELG1 genotox	SMN2 splice enh	NPC1 prom act
CC(=O)Nc1cccc(NC(=O)CS(=O)(=O)c2cn(CC(=O)N(C(C)C)C(C)C)c3ccccc23)c1	-3%	-2%	2%	x	1%
O=C(O)CCCc1ccc2c(c1)CCc1ccccc1-2	-1%	4.3µM*	10%	x	-1%
CC(=O)Nc1ccc(-c2csc(Nc3ccccn3)n2)cc1	0.45µM*	u	u	x	0.5µM*
CCN1CCN(C(=O)Nc2ccccc2OC)CC1	7%	-1%	1%	u	-5%
O=C(COc1ccccc1)N1CCCCCCC1	-2%	0%	2%	x	1%
O=C(CN1CCN(Cc2ccc(Cl)cc2)CC1)N/N=C/c1ccccc1F	-7%	1%	-7%	x	0%
CCOc1ccc(N2C(=O)c3ccccc3NC2(C)CC)cc1 (centres undefined)	3.5µM*	x	u	x	u
CCN(CC(=O)NCc1ccc(F)cc1)C(=O)C1CCN(S(=O)(=O)c2ccc(C(C)C)cc2)CC1	-4%	-1%	-1%	x	-2%
CNc1nc(-c2ccc3c(c2)CCN3C(=O)CC(C)(C)C)c(C)s1	-2%	2%	-5%	x	-10%
O=C(CNC(=O)c1ccccc1)OC1CCCCC1	0.89µM*	12µM*	u	13µM*	4µM*
Cc1c(CCC(=O)NCCCCCC(=O)O)c(=O)oc2cc3occ(-c4ccccc4)c3cc12	-10%	u	0%	x	0%
C/C(=C\C(=O)c1ccc(Br)cc1)Nc1ccc(Cl)cc1	14%	27µM*	u	x	13%
Nc1ccc(C#Cc2ccccc2)cc1	30%	15µM*	u	24%	22%
Cc1ccc(Sc2ncccc2C(=O)NCc2cc([N+](=O)[O-])ccc2O)c(C)c1	4µM*	8.5µM*	u	x	4µM*
Cn1ccsc1=NC(=O)c1ccc(=O)[nH]c1	-3%	-1%	2%	x	2%
Cc1cc(/C=C2\SC(=S)NC2=O)c(C)[nH]1	9%	11µM*	u	19%	8%
Nc1c(-c2ccccc2)cnc2cc(-c3ccccc3)nn12	0.71µM*	0.6µM*	2.6µM*	4.5µM*	1.4µM*
Cc1c(N=Cc2nc3ccccc3n2C)c(=O)n(-c2ccccc2)n1C	5%	1.5µM*	u	1%	0%
O=c1oc2cc(OCc3ccc(C(F)(F)F)cc3)ccc2cc1-c1ccccn1	-3%	0%	-3%	-4%	-4%
Cc1csc2nc(-c3cccc(NS(C)(=O)=O)c3)cn12	x	27µM*	x	x	x
CN(CCc1ccccc1)Cc1nc(-c2cnccn2)no1	-5%	0%	4%	7%	-2%
N#C/C(=C\c1cccc(O)c1)c1nc2ccccc2o1	-10%	8.5µM*	11%	x	-2%
Cc1cc(C(=O)COc2ncnc3sccc23)c(C)n1C	u	17µM*	18µM*	11µM*	u
O=CN(/C=C1\Sc2ccccc2C1=O)Cc1ccccc1	18%	11µM*	u	-4%	10%
CCc1cc(C(=O)N2CCCC(CNC(=O)c3ccc(-c4ccccc4)cc3)C2)no1 (centres undefined)	27%	12µM*	-5%	x	-4%
